Experimental data from PubChem BioAssay (NCATS).
Results filed as inconclusive are left out. Where a call stands in place of a potency, no number is given. Active and inactive are the calls of the source. Calls follow the shape of the dose curve; as a rule, active = well fitted inhibition curve with a large enough effect; inconclusive = small, poorly fitted or top-dose-only effect; inactive = no such curve, though single readings can be large or run the other way.

Assay: qHTS for Inhibitors of the Aldehyde Dehydrogenase Family (ALDH1A2, ALDH1A3, ALDH2, ALDH3A1) (AID 2061307); also: nearly all actives have a fitted effect of over 50% in size; as to potency: test system not described further here
Settings: ALDH inhibition qHTS; series mostly up to 50.3 µM
Potency is read from the fitted curve at half-maximal effect.

| SMILES | Potency |
| --- | --- |
| O=C(Cn1nc2c(cc1=O)CCCC2)Nc1nc(-c2ccc3c(c2)OCO3)cs1 | inactive |
| COc1ccc(-c2nnc(SCC(=O)Nc3ccc(C(C)=O)cc3)o2)cc1 | inactive |
| O=C(Nc1ncc(CN2CCCCC2)s1)c1ccc(-c2cccc([N+](=O)[O-])c2)o1 | 11.3 µM (active) |
| COC(=O)c1ccc(NC(=O)CN(c2cccc(C(F)(F)F)c2)S(C)(=O)=O)cc1 | inactive |
| CCCCn1cnc2cc(NCc3ccc(OCC)cc3)ccc21 | 5.04 µM (active) |
| O=C(NCc1ccccc1Cl)c1csc(N2CCN(c3ccc(F)cc3)CC2)n1 | 2.51 µM (active) |
| CC(=O)c1c(C)n(-c2ccc(N(C)C)cc2)c2ccc(O)cc12 | inactive |
| COc1ccc2c(c1)CCNC2Cc1ccc(OC)c(O)c1 (stereo not drawn) | inactive |
| COc1cc(O)c(C(CC(=O)N2CC(C)CC(C)C2)c2ccc(NC(C)=O)cc2)c(OC)c1 (stereo not drawn) | 31.6 µM (active) |
| O=C(c1ccco1)N1CCN(Cc2nc3ccccc3c(=O)n2-c2ccccc2C(F)(F)F)CC1 | inactive |
| O=C(Nc1nc2ccc(Cl)cc2s1)c1cc(=O)c2ccccc2o1 | inactive |
| COc1ccccc1CN1CCC(N(CCc2ccccc2)Cc2ccccc2)CC1 | inactive |
| O=C(c1ccc(F)cc1)c1no[n+]([O-])c1C(=O)c1ccc(F)cc1 | 12.7 µM (active) |
| O=C1C=CC(=O)N1c1ccc(N2CCOCC2)cc1 | 1.13 µM (active) |
| COc1ccc(-n2nnc(-c3nc(-c4cccs4)no3)c2N)cc1OC | inactive |
| O=C(NC1CCCc2c1cnn2-c1ccc(OCCOCCOCCNCCc2cn(-c3cc4ccc(O)cc4oc3=O)nn2)cc1)c1ccccn1 (stereo not drawn) | inactive |
| Cc1c(P(=S)(c2ccccc2)c2ccccc2)[n+]2ccccc2n1C/C=C/c1cccc(Br)c1 | 3.16 µM (active) |
| Cc1c(P(=S)(c2ccccc2)c2ccccc2)[n+]2ccccc2n1C/C=C/c1ccc(Br)cc1 | inactive |
| Oc1[nH]c2ccccc2c1N=NC(=S)Nc1cccnc1 | inactive |

| SMILES | Potency |
| --- | --- |
| COc1ccc(F)cc1NC(=O)Cc1csc(-c2ccccc2Cl)n1 | inactive |
| OCC1CCN(c2ccc3cc(Br)ccc3n2)CC1 | 8.91 µM (active) |
| Cc1nnc(NCc2ccc(Cl)cc2)o1 | 8.96 µM (active) |
| O=C(Nc1nnc(Cc2ccccc2)s1)c1ccc(F)c(F)c1 | inactive |
| c1ccc(CCN(Cc2ccccc2)C2CCN(Cc3ccc4c(c3)OCCO4)CC2)cc1 | inactive |
| Cc1nn(CC(=O)N2CCN(c3cccc(C(F)(F)F)c3)CC2)c(=O)c2cc3sccc3n12 | inactive |
| Cc1nc(SCCc2nc3ccccc3[nH]2)c2oc3ccccc3c2n1 | inactive |
| O=C(O)c1ccnc(-n2cc(Br)cn2)c1 | inactive |
| Cc1cnc(CNc2nc(-c3ccccc3Cl)nc3ccccc23)cn1 | inactive |
| O=C(N/N=C/c1ccc(Sc2nc3ccccc3s2)o1)c1cccc(F)c1 | 0.896 µM (active) |
| Cc1ccc(-c2cc(C(=O)O)c3cccc(C)c3n2)cc1 | 7.12 µM (active) |
| c1cc(NC2CNC2)nc(-c2cnc3ccccn23)c1 | inactive |
| CSc1cc2c(s1)c1cnn(Cc3cccc(N)c3)c(=O)c1n2C | inactive |
| COc1ccccc1C(=O)Nc1nc2nc(C)cc(=O)n2[nH]1 | inactive |
| Nc1nc2c(s1)C(c1ccccc1)CC(=O)N2 (stereo not drawn) | 11.3 µM (active) |
| N#Cc1cccc(NC(=O)N2C[C@@H]3C[C@H](C2)c2ccc(-c4ccc(OC(F)(F)F)cc4)c(=O)n2C3)c1 | inactive |
| CCc1ccc(CNC(=O)c2cnc3c(C)cccn3c2=O)cc1 | inactive |
| COc1ccc(-n2c(C)c(C(C)=O)c3cc(OC(=O)c4ccco4)ccc32)cc1 | inactive |
| Cc1cc(NC(=O)c2cscn2)ccc1C(=O)O | inactive |
